Some test systems named below: RPMI-8226 leukemia; OVCAR-8 ovarian; OVCAR-5 ovarian; OVCAR-4 ovarian; SK-OV-3 ovarian; IGROV1 ovarian; HS 578T breast; NCI/ADR-RES ovarian; T-47D breast; BT-549 breast; MDA-MB-435 melanoma; SW-620 colon; MCF7 breast; HCT-116 colon; HCC-2998 colon; KM12 colon.
What all share (assay): NCI-60 one-dose screen, 48 h (100 = growth as untreated, 0 = no growth, -100 = all killed)
Holding throughout (conditions): 10 µM unless noted

The panel holds about 83,000 compounds, 20% with a hit somewhere; the sample as a whole holds those more often.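 How to read the values: 0–100, growth inhibition (40 = 60% inhibited); 0, no net growth; -100 to 0, cell death (-40 = 40% of starting cells died; -100 = all dead).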 A number with no mark means an inactive call. Activity calls are given as the source filed them. Rule for the calls: active = growth percent below 10; inactive = the rest.

In the case of `C=CCn1c(SCC(=O)Nc2cccc(C(=O)/C=C/c3cccc([N+](=O)[O-])c3)c2)nc2ccccc2c1=O`, the growth was 17% with RPMI-8226 leukemia; 94.2% with OVCAR-8 ovarian; 92.5% with OVCAR-5 ovarian; 92% in the test with OVCAR-4 ovarian; 116% in the test on SK-OV-3 ovarian; 96.8% with IGROV1 ovarian. Moreover, the growth in the test with HS 578T breast is 91.9%; with NCI/ADR-RES ovarian it was 95.7%; in the test with T-47D breast, 79.1%; in the test with BT-549 breast, 111%; in the test on MDA-MB-435 melanoma, 98.4%; in the test with SW-620 colon it was 62%. The growth in the test with MCF7 breast is 33.2%; in the test on HCT-116 colon, 8.94% (active); in the test with HCC-2998 colon, 101%; in the test on KM12 colon it was 104%.

With `CS(=O)c1nccc(-c2c(-c3ccc(F)c(OCCc4ccccc4)c3)nc3sccn23)n1` (centres undefined), the growth in the test on RPMI-8226 leukemia was 55.8%; in the test on OVCAR-8 ovarian, 93%; in the test on OVCAR-5 ovarian, 111%; in the test on OVCAR-4 ovarian it was 102%; with SK-OV-3 ovarian, 102%; in the test on IGROV1 ovarian, 17.7%. Besides, the growth with HS 578T breast is 99.8%; with NCI/ADR-RES ovarian, 108%; in the test on T-47D breast, 15.2%; with BT-549 breast it was 120%; in the test on MDA-MB-435 melanoma it was 111%; with SW-620 colon, 80.5%. Besides, the growth in the test with MCF7 breast is -1.77% (active); with HCT-116 colon it was 63.2%; in the test with HCC-2998 colon, 58.6%; in the test with KM12 colon, 89.2%.

Take `N#C/C(=C\c1ccc(-c2ccc(F)cc2)o1)C(=O)Nc1ncc(Cc2ccc(Cl)cc2Cl)s1`: the growth is 25.3% with RPMI-8226 leukemia; 6.14% (active) in the test with OVCAR-8 ovarian; 26% in the test on OVCAR-5 ovarian; -40.3% (active) in the test with OVCAR-4 ovarian; 107% in the test with SK-OV-3 ovarian; -1.72% (active) in the test with IGROV1 ovarian. The growth is 10.7% in the test on HS 578T breast; 6.32% (active) with NCI/ADR-RES ovarian; -5.01% (active) with T-47D breast; -15.8% (active) in the test on BT-549 breast; -20.4% (active) in the test with MDA-MB-435 melanoma; -67.1% (active) with SW-620 colon. Moreover, the growth in the test on MCF7 breast was -5.46% (active); with HCT-116 colon, -61.4% (active); in the test with HCC-2998 colon, 79.8%; in the test on KM12 colon it was 13.4%.

For `Cc1ccc(-c2cc(-c3ccc(N(C)C)cc3)n3c(n2)nc2ccccc23)cc1`, the growth with RPMI-8226 leukemia is 36.2%; with OVCAR-8 ovarian, 54.2%; with OVCAR-5 ovarian, 109%; with OVCAR-4 ovarian, 60.9%; with SK-OV-3 ovarian, 81.3%; with IGROV1 ovarian it was 86.2%. For the same compound, the growth in the test with HS 578T breast is 83%; in the test with NCI/ADR-RES ovarian, 56.7%; with T-47D breast, 6.32% (active); in the test with BT-549 breast, 82.2%; in the test on MDA-MB-435 melanoma, 65.3%; with SW-620 colon, 80.1%. Also, the growth in the test with MCF7 breast was 59.2%; in the test on HCT-116 colon, 39.4%; with HCC-2998 colon it was 80.3%; with KM12 colon, 78.4%.

As for `O=C(Cn1cc(CN2C(=O)c3ccc([N+](=O)[O-])cc3C2=O)nn1)Nc1ccc(F)cc1Cl`, the growth was 100% in the test with RPMI-8226 leukemia; 96.8% with OVCAR-8 ovarian; 102% in the test with OVCAR-5 ovarian; 106% in the test on OVCAR-4 ovarian; 89.7% in the test on SK-OV-3 ovarian; 100% in the test on IGROV1 ovarian. The growth with HS 578T breast was 111%; with NCI/ADR-RES ovarian it was 98.3%; with T-47D breast, 95.4%; in the test with BT-549 breast, 92.4%; with MDA-MB-435 melanoma, 101%; in the test with SW-620 colon, 99.6%. Moreover, the growth is 93.3% in the test on MCF7 breast, 102% in the test with HCT-116 colon, 100% in the test with HCC-2998 colon and 105% in the test on KM12 colon.

Regarding `C=CCn1c(SCC(=O)Nc2cccc(C(=O)/C=C/c3ccccc3)c2)nc2ccccc2c1=O`, the growth was 2.15% (active) in the test with RPMI-8226 leukemia; 83.3% in the test with OVCAR-8 ovarian; 101% in the test on OVCAR-5 ovarian; 88% in the test with OVCAR-4 ovarian; 122% in the test on SK-OV-3 ovarian; 87.6% in the test with IGROV1 ovarian. Also, the growth in the test on HS 578T breast is 99.2%; with NCI/ADR-RES ovarian, 87.1%; in the test on T-47D breast, 78.4%; in the test with BT-549 breast it was 107%; in the test with MDA-MB-435 melanoma, 82.9%; in the test on SW-620 colon, 12.2%. Further, the growth was 18.3% in the test on MCF7 breast, -3.91% (active) in the test on HCT-116 colon, 96% with HCC-2998 colon and 57.5% in the test on KM12 colon.

As for `COCCOc1ccc(-c2csc(NC(=O)CN3CCN(CCO)CC3)n2)cc1NS(=O)(=O)c1cccc2c(N(C)C)cccc12`, the growth was 54.6% in the test with RPMI-8226 leukemia; 81.2% with OVCAR-8 ovarian; 94.2% in the test with OVCAR-5 ovarian; 96% in the test with OVCAR-4 ovarian; 92.9% in the test on SK-OV-3 ovarian; 82.9% in the test on IGROV1 ovarian. Also, the growth in the test on HS 578T breast is 70.1%; in the test with NCI/ADR-RES ovarian, 97.2%; with T-47D breast, 84.5%; in the test on BT-549 breast, 96.1%; in the test with MDA-MB-435 melanoma, 83%; in the test with SW-620 colon, 93.4%. For the same compound, the growth in the test on MCF7 breast is 93.6%; in the test with HCT-116 colon, 10.8%; in the test with HCC-2998 colon, 91.3%; in the test with KM12 colon, 97.4%.

As for `CS(=O)(=O)c1ccc2c(c1)c1c(n2C(=O)c2ccc(Cl)cc2)CCCC1`, the growth in the test with RPMI-8226 leukemia is 15.4%; in the test on OVCAR-8 ovarian, 35.3%; in the test on OVCAR-5 ovarian, 50.3%; with OVCAR-4 ovarian it was 66.4%; in the test on SK-OV-3 ovarian it was 90.3%; with IGROV1 ovarian it was 46.2%. Moreover, the growth in the test on HS 578T breast was -0.806% (active); in the test on NCI/ADR-RES ovarian it was 25.7%; in the test on T-47D breast it was 18.1%; in the test with BT-549 breast it was 33%; with MDA-MB-435 melanoma, -24.3% (active); in the test on SW-620 colon it was 13.6%. Also, the growth is 17.8% in the test with MCF7 breast, 27.6% in the test on HCT-116 colon, 59.9% in the test on HCC-2998 colon and 29.8% with KM12 colon.

Consider `Cc1ccc(-c2cc(-c3cccc4ccccc34)n3c(n2)nc2ccccc23)cc1`, for which the growth in the test on RPMI-8226 leukemia is 65.2%; in the test on OVCAR-8 ovarian, 58.4%; in the test with OVCAR-5 ovarian, 92.7%; with OVCAR-4 ovarian, 79.6%; with SK-OV-3 ovarian, 100%; in the test on IGROV1 ovarian it was 59.5%. Moreover, the growth in the test with HS 578T breast is 56.5%; with NCI/ADR-RES ovarian, 67.7%; with T-47D breast it was 54.1%; in the test on BT-549 breast, 69.1%; in the test on MDA-MB-435 melanoma, 65%; in the test on SW-620 colon, 45.2%. The growth in the test on MCF7 breast was 22.6%; with HCT-116 colon, 43.4%; in the test with HCC-2998 colon, 92%; in the test with KM12 colon, 78.9%.

Source of the values: PubChem BioAssay (NCI).
